Screening data deposited in PubChem by several laboratories.
This is a sample that favours compounds with a hit; in the whole collection about 3.6% have one here.
Myeloid diff 2 – promotes myeloid progenitor differentiation. ER-HoxA9 myeloid progenitors, lysozyme-GFP differentiation, flow cytometry. calls only at 10 µM. actives 1% (n = 360,000). AID 624256;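 active = normalized GFP-positive differentiation at or above the plate's own cutoff, the solvent-only control mean plus 3 SD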;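 note: cells exposed to compound for four days before flow analysis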
CRFR2-BP antag – CRF-BP/CRF-R2 complex antagonism. HEK293 CRF-R2/CRF-BP, CRF-induced calcium fluorescence. inhibition, % at 11.8 µM. actives 0.59% (n = 350,000);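 active = inhibition of the ligand-induced calcium signal above about 50% at the single tested concentration, limit read from the data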
CendR NRP1 mod – alters CendR peptide binding to human NRP-1; inhibition, % at 25 µM; O14786; FAM-RPARPAR peptide binding to NRP-1, fluorescence polarization; actives 0.85% (n = 360,000); AID 602438;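 active = inhibition or corrected inhibition above about 18%, plus a signal ratio from 0.5 to 1.5, limit read from the data, passing the limit was not always enough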
FAS TE block – FAS thioesterase (human) inhibition | P49327 | recombinant FAS-TE, OMFH fluorogenic substrate, fluorescence endpoint | inhibition, % at 15 µM | actives 0.67% (n = 360,000);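 active = compounds whose normalised, plate-corrected inhibition of enzyme fluorescence in the single-dose primary screen is 50% or more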;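 note: 0% = DMSO with enzyme and 100% = substrate without enzyme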
NadD inh – blocks S. aureus nicotinate mononucleotide adenylyltransferase; inhibition, % at 20 µM; actives 0.78% (n = 360,000); purified NadD enzyme, colorimetric absorbance read-out; in the data active = inhibition above about 26%
Myeloid diff – myeloid differentiation induction; shares compounds with Myeloid diff 2; ER-HoxA9 myeloid progenitors, GFP/Mac1 double-positive flow; calls only; actives 2% (n = 2,300); AID 651706;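 active = share of green or green-and-red cells above 9 and 9% in run 1 or 4 and 3% in run 2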
GFP autofluor – flagged as fluorescent in myeloid differentiation counter-screen; actives 7.4% (n = 2,300); fluorescence response, % (no concentration beside the values); ER-HoxA9 myeloid progenitors, no estrogen, GFP autofluorescence flow cytometry; vehicle wells 0%, positive control 100%; shares compounds with Myeloid diff 2; AID 651707;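 active = over 5% cells positive for green fluorescent reporter, or over 2% positive for both it and APC stain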;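 note: range taken on the double positive population between DMSO and positive control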
Active calls of the source: *.

What do the screens show for `Cc1cc(C)c(S(C)(=O)=O)c(=O)[nH]1`?
Myeloid diff 2: inactive; CRFR2-BP antag: 8; CendR NRP1 mod: -3; FAS TE block: -3; NadD inh: -4

What do the screens show for `Cc1cccn2c(=O)c(/C=C3\SC(=S)NC3=O)c(NCCCN3CCOCC3)nc12`?
Myeloid diff 2: active; CRFR2-BP antag: -46; CendR NRP1 mod: -152; FAS TE block: -16; NadD inh: 2; Myeloid diff: inactive; GFP autofluor: 1

Results for N#Cc1cc(C#N)c(N2CCN(c3ccccn3)CC2)nc1N ?
Myeloid diff 2: active; CRFR2-BP antag: -70; CendR NRP1 mod: -9; FAS TE block: 0; NadD inh: -3; Myeloid diff: inactive; GFP autofluor: 0

What do the screens show for `Clc1ccc(CO/N=C2\CCCc3nonc32)c(Cl)c1`?
Myeloid diff 2: inactive; CRFR2-BP antag: 15; CendR NRP1 mod: 6; FAS TE block: 30; NadD inh: -5

Results for CCn1c(COc2ccccc2)nnc1SCC(=O)C(C)(C)C ?
Myeloid diff 2: active; CRFR2-BP antag: -12; CendR NRP1 mod: 0; FAS TE block: -3; NadD inh: 2; Myeloid diff: inactive; GFP autofluor: 0

What do the screens show for `Cc1ccc(C(C(=O)NC2CCCCC2)N(Cc2cccnc2)C(=O)C2COc3ccccc3O2)o1` (stereo not given)?
Myeloid diff 2: active; CRFR2-BP antag: -5; CendR NRP1 mod: -12; FAS TE block: 2; NadD inh: 6; Myeloid diff: inactive; GFP autofluor: 1

What do the screens show for `COc1ccc(N2C(c3ccsc3)=Cc3cc4c(cc3C2c2c[nH]c3ccccc23)OCO4)cc1` (stereo not given)?
Myeloid diff 2: active; CendR NRP1 mod: -13; FAS TE block: 10; NadD inh: 17; Myeloid diff: inactive; GFP autofluor: 2

What do the screens show for `CC(C)C[C@H]1CN([C@@H](Cc2ccc(O)cc2)CN2CCC[C@H]2CN2C(=O)C(=O)NC[C@@H]2Cc2ccccc2)C(=O)C(=O)N1CC1CCCCC1`?
Myeloid diff 2: inactive; CendR NRP1 mod: -6; FAS TE block: 13; NadD inh: 23

Results for CCOC(=O)CC(=O)CSc1nc(C)cc(-c2cccnc2)c1C#N ?
Myeloid diff 2: inactive; CRFR2-BP antag: 12; CendR NRP1 mod: -10; FAS TE block: -4; NadD inh: 1; Myeloid diff: inactive; GFP autofluor: 0

How did COc1ccc(-n2c(=S)[nH]c3cc(C(=O)Nc4ccc(C)c(F)c4)ccc3c2=O)c(OC)c1 do in these assays?
Myeloid diff 2: active; CRFR2-BP antag: 29; CendR NRP1 mod: 0; FAS TE block: 16; NadD inh: 10; Myeloid diff: inactive; GFP autofluor: 0

How did O=C(O)c1cnn(-c2ccccc2)c1-c1ccccc1 do in these assays?
Myeloid diff 2: inactive; CRFR2-BP antag: -4; CendR NRP1 mod: 4; FAS TE block: -3; NadD inh: 0

How did COc1cccc(CNC(=O)[C@@H]2CCCN2)c1 do in these assays?
Myeloid diff 2: inactive; CendR NRP1 mod: 10; FAS TE block: -13; NadD inh: 3

How did NNc1nc2cccnc2n(CCNc2ncc(C(F)(F)F)cc2Cl)c1=O do in these assays?
Myeloid diff 2: inactive; CRFR2-BP antag: 25; CendR NRP1 mod: 3; FAS TE block: 0; NadD inh: 11; Myeloid diff: inactive; GFP autofluor: 2

What do the screens show for `COc1ccc(CNC(=O)c2sc(=O)n(Cc3ccc(C)cc3)c2C)cc1`?
Myeloid diff 2: inactive; CendR NRP1 mod: 4; FAS TE block: 12; NadD inh: -7

What do the screens show for `Cc1cccc(C)c1OCC(=O)NNC(=S)NC(=O)C1CC1`?
Myeloid diff 2: inactive; CRFR2-BP antag: -18; CendR NRP1 mod: 4; FAS TE block: -4; NadD inh: -4

Results for CCCCC(=O)OCC(=O)c1cc(C)n(-c2c(C)n(C)n(-c3ccccc3)c2=O)c1C ?
Myeloid diff 2: inactive; CRFR2-BP antag: 23; CendR NRP1 mod: 2; FAS TE block: -4; NadD inh: 4; Myeloid diff: inactive; GFP autofluor: 0

Results for CCn1c(-c2ccccc2Cl)nn(CC(=O)Nc2cc(Cl)ccc2Cl)c1=S ?
Myeloid diff 2: inactive; CRFR2-BP antag: 13; CendR NRP1 mod: 4; FAS TE block: 3; NadD inh: -9; Myeloid diff: inactive; GFP autofluor: 0

How did Cc1ccccc1NC(=O)NNC(=O)CCc1ccccc1 do in these assays?
Myeloid diff 2: inactive; CRFR2-BP antag: 8; CendR NRP1 mod: 1; FAS TE block: -5; NadD inh: -1

Results for CC(C)(C)c1ccc(S(=O)(=O)NCCOCC(F)(F)C(F)F)cc1 ?
Myeloid diff 2: active; CRFR2-BP antag: -5; CendR NRP1 mod: -3; FAS TE block: 16; NadD inh: 0; Myeloid diff: inactive; GFP autofluor: 0

Results for O=C(c1ccc2c(c1)OCO2)N1CCC2(CC1)Oc1ccc(F)cc1C(=O)C21CC(c2ccc(Cl)cc2)=NO1 (stereo not given) ?
Myeloid diff 2: inactive; CRFR2-BP antag: -7; CendR NRP1 mod: 14; FAS TE block: 31; NadD inh: 20

Results for COc1ccc(C2/C(=C(/O)c3ccc4c(c3)CC(C)O4)C(=O)C(=O)N2CCCN2CCOCC2)cc1 (stereo not given) ?
Myeloid diff 2: inconclusive; CRFR2-BP antag: 2; CendR NRP1 mod: -17; FAS TE block: -4; NadD inh: 8

How did COc1ccc(CNC(=O)c2cccc3c(-c4cccnc4)coc23)cc1OC do in these assays?
Myeloid diff 2: inactive; CendR NRP1 mod: -11; FAS TE block: -9; NadD inh: 5; Myeloid diff: inactive; GFP autofluor: 1

Results for O=C(NCc1cc(C(F)(F)F)ccc1Cl)c1cccc2c1C(=O)c1ccc(N3CCCCC3)cc1S2(=O)=O ?
Myeloid diff 2: inconclusive; CRFR2-BP antag: -27; CendR NRP1 mod: -121; FAS TE block: -82; NadD inh: 24

What do the screens show for `COc1ccc(N2CCN(C(=O)COC(=O)CC(NC(N)=O)c3ccc(Cl)cc3)CC2)cc1` (stereo not given)?
Myeloid diff 2: inactive; CRFR2-BP antag: 2; CendR NRP1 mod: 2; FAS TE block: -8; NadD inh: -6

What do the screens show for `COc1ccc(-c2csc(C(NC(C)=O)c3cccc(F)c3)n2)cn1` (stereo not given)?
Myeloid diff 2: active; CendR NRP1 mod: 27*; FAS TE block: 1; NadD inh: 2; Myeloid diff: inactive; GFP autofluor: 1

Results for CCOC(=O)c1cccc(S(=O)(=O)N2CCCC2)c1 ?
Myeloid diff 2: inactive; CRFR2-BP antag: -11; CendR NRP1 mod: 4; FAS TE block: -6; NadD inh: 4

Results for CCCC(=O)Nc1nc2ccc(NC(=O)c3ccc(Br)o3)cc2s1 ?
Myeloid diff 2: active; CRFR2-BP antag: -20; CendR NRP1 mod: -2; FAS TE block: 7; NadD inh: 1; Myeloid diff: inactive; GFP autofluor: 0
